# Bioassay records deposited in PubChem BioAssay by National Center for Advancing Translational Sciences (NCATS).
# BAZ2B inh: inhibitors of human BAZ2B bromodomain; Q9UIF8; AlphaScreen BAZ2B-H3K14Ac peptide displacement; Potency, µM (top dose mostly 114 µM), without a hit: at the top dose activity change, negative = inhibition, usual class: inhibitors; 360,000 tested, 4.4% active; note: % is set by controls: 0 for no effect and ±100 for the full control effect; nearly all actives have a fitted effect of over 60% in size
# Target sequence (Q9UIF8 whole entry, looked up): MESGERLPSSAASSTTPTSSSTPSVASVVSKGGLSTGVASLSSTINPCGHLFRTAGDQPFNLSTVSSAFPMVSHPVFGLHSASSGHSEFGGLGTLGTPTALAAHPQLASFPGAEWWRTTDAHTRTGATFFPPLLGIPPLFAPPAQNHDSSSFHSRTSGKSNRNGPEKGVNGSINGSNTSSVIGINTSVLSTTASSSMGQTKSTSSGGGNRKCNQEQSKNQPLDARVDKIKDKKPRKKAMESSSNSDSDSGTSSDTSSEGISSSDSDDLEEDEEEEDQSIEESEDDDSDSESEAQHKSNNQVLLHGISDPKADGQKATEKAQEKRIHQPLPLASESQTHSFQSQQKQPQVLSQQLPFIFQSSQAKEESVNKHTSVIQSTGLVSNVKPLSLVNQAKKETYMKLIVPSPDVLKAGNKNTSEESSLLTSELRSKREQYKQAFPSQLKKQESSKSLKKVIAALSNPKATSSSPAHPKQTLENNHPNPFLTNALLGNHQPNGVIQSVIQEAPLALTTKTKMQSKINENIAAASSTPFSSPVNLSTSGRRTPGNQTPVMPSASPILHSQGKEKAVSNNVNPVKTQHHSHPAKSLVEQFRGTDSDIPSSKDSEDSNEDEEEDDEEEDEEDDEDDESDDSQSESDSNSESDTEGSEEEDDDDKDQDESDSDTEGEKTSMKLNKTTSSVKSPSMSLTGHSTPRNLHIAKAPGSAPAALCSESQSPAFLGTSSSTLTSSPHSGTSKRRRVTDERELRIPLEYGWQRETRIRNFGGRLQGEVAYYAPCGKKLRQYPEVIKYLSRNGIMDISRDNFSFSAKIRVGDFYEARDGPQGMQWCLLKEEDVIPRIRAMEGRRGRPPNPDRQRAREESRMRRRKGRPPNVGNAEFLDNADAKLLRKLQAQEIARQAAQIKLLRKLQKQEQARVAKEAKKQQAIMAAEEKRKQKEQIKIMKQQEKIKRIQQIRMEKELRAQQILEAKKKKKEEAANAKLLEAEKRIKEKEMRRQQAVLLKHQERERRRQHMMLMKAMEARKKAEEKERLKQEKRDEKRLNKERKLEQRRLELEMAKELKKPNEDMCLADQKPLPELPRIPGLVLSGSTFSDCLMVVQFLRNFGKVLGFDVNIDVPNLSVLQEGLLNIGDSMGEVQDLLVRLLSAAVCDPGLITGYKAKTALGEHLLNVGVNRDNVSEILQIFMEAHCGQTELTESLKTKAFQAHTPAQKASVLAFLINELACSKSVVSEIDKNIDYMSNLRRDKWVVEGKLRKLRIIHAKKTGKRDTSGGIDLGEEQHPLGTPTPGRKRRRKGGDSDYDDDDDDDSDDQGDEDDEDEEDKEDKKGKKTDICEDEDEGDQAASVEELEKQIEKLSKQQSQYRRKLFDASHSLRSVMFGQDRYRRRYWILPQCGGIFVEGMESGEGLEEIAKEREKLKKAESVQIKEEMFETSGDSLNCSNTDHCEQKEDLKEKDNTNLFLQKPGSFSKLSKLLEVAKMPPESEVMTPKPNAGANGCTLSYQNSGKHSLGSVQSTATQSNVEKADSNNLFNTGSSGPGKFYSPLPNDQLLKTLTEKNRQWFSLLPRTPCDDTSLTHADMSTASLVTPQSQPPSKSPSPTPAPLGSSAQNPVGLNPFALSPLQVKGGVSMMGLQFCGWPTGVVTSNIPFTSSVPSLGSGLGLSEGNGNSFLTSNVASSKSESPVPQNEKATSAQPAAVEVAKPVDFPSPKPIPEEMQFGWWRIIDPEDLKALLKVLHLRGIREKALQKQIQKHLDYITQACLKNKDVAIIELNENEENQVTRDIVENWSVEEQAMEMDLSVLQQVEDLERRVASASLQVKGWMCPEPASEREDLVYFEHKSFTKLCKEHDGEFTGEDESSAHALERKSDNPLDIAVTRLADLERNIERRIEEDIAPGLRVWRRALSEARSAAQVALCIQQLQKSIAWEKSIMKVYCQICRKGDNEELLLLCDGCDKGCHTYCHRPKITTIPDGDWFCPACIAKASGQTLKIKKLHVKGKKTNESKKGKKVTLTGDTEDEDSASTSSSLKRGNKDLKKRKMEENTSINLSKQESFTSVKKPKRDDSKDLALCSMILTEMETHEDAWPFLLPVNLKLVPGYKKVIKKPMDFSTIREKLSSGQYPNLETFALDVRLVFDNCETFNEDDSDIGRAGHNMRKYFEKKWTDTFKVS
#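 Compounds, titrated to a top concentration of 110 uM, were incubated 30 min at room temperature with preformed BAZ2B/acetyl-K14 H3 peptide complex (50 nM each). Proximity signal was measured by AlphaScreen after 20 min with beads.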
# HP1b binding inh: blocks HP1-beta chromodomain binding to methylated histone tails; P83916; AlphaScreen HP1-beta / biotin-H3K9me3 peptide binding; Potency, µM (series often up to 114 µM), for the others: at the top dose activity change, negative = inhibition, most hits filed as inhibitors; 390,000 tested, 0.56% active; note: nearly all actives have a fitted effect of over 70% in size
#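 AlphaScreen: HP1-beta (50 nM) preformed 30 min with biotin-H3(1-18)K9me3 peptide (50 nM) in PBS pH 7.4, 0.01% Tween-20. Compound added for 30 min at RT, then streptavidin donor/nickel chelate acceptor beads (10 ug/mL) for 30 min.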
# G9a block: inhibitors of human histone lysine methyltransferase G9a. Q96KQ7. G9a H3K9 monomethylation, AlphaScreen, 2 h. Potency, µM (titrated, usually from 102 µM), for the others: top-dose activity, negative = inhibition, most hits filed as inhibitors. 350,000 tested, 8.8% active; note: % is set by controls: 0 for no effect and ±100 for the full control effect; nearly all actives have a fitted effect of over 75% in size
#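 Using a bead-based AlphaScreen, monomethylated H3K9 product from 2 h room-temperature reactions (G9a 20 nM, peptide 500 nM, SAM 20 uM) was detected with 0.5 ug/mL rabbit anti-H3K9me1 antibody.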
# JMJD2A Tudor inh: blocks the human JMJD2A Tudor domain | AlphaScreen JMJD2A-Tudor / H3K4me3 peptide binding | AID 504339 | 390,000 tested, 4.4% active | Potency, µM (series often up to 114 µM), without a hit: at the highest dose activity change, negative = inhibition, most hits filed as inhibitors; note: % is set by controls: 0 for no effect and ±100 for the full control effect; nearly all actives have a fitted effect of over 50% in size
# L3MBTL1 inh: L3MBTL1 (human) inhibition. Q9Y468. AlphaScreen L3MBTL1–H3K9me1 peptide binding. Potency, µM (top dose mostly 57.1 µM), inactives show at the highest dose activity, negative = inhibition, actives largely listed as inhibitors. 230,000 tested, 0.66% active. AID 485360; note: % is set by controls: 0 for no effect and ±100 for the full control effect; nearly all actives have a fitted effect of over 60% in size
#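 AlphaScreen assay: L3MBTL1 (50 nM final) was preincubated 30 min at room temperature with biotinylated H3(1-15)K9me1 peptide (75 nM final), then 30 min with library compounds; streptavidin donor and nickel chelate acceptor beads (10 ug/mL final) added, 30 min dark.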
# Numbers without * were called inactive; ? = inconclusive; . = no result shown; [ ] = dose if it differs, or a comment. Hits are enriched below; roughly 11% of the tested compounds scored in any of these assays. Calls come from the whole dose curve; as a rule, active = well fitted inhibition curve with a large enough effect; inconclusive = small, poorly fitted or top-dose-only effect; inactive = no such curve, though single readings can be large or run the other way. Potency is the fitted concentration of half-maximal effect.
SMILES,BAZ2B inh,HP1b binding inh,G9a block,JMJD2A Tudor inh,L3MBTL1 inh
CCOC(=O)C(=CNNc1c(C)csc1C(=O)OC)C(=O)OCC,-22.5%,43.0%,8.91µM*,-19.8%,-8.2%
CCCC(C(=O)Nc1cccc(S(=O)(=O)N2CCCC2)c1)c1ccccc1 (centres undefined),3.8%,25.6%,15.8µM*,4.4%,-5.7%
COc1ccc(N(C(=O)/C=C\C(=O)Nc2ccc(C)cc2)C(C(=O)NCc2ccco2)c2ccc(C)cc2)cc1 (centres undefined),-19.7%,7.8%,14.1µM*,?,.
CSc1oc(-c2ccccc2)nc1S(=O)(=O)c1ccc(F)cc1,7.6%,57.6%,39.8µM*,13.8%,4.5%
CC1=NN(c2ccccc2)C(=O)/C1=C/c1ccc[nH]1,11.2µM*,15.8µM*,22.4µM*,15.8µM*,?
O=C(C=Cc1ccco1)c1cc(Cl)ccc1O,.,50.1µM*,.,22.4µM*,.
O=c1c2ccccc2[nH]c(=S)n1CCCN1CCN(c2ccccc2)CC1,-2.9%,-4.9%[57 µM],-21.9%,-17.7%,.
O=C(O)Cc1cccc(=O)c(O)c1C(=O)O,.,39.8µM*,.,1.12µM*,.
COc1ccccc1C1NC(c2ccc3c(c2)OCO3)=CC(c2cc(Cl)ccc2O)N1 (centres undefined),.,11.2%[57 µM],.,-20.8%[57.1 µM],.
Cc1noc(C)c1CSCC(=O)Nc1cc(C(F)(F)F)ccc1N1CCCCC1,5.1%,84.2%,39.8µM*,14.5%,29.2%
Cc1cc(C)cc(OCCSc2nc(-c3ccc(C(C)(C)C)cc3)nc3cc(=O)[nH]n23)c1,-17.2%,3.1%,-10.0%[59 µM],-35.7%,.
COC(=O)Nc1nc2ccc(-c3n[nH]c(=O)c4ccccc34)cc2[nH]1,?,10.9%,50.1µM*,?,-0.1%
Cc1cc(SCC(=O)OCC(=O)NC(C)c2ccccc2)c(C)cc1Br (centres undefined),2.2%,69.2%,52.9%[59 µM],23.8%,19.7%
CC(=O)c1ccc(-n2c(CCC(=O)O)ccc2-c2ccc(C)cc2)cc1,-38.5%,-14.9%,22.2%[2.33 µM],?,.
O=C(N/N=C/c1ccc(-c2ccccc2Cl)o1)c1ccccc1,-16.9%,30.4%,3.6%,-2.3%,.
CCCCn1c(-c2csc(C(C)C)c2)n[nH]c1=S,-7.7%,?,3.98µM*,79.4µM*,-3.5%
CCn1cc(C(=O)O)c(=O)c2cc(S(=O)(=O)N3CCCCCC3)ccc21,70.8µM*,41.4%,.,-1.5%,.
CCOCCCNC(=O)CCC(=O)NNc1nc2ccccc2c2nc(C)nn12,?,32.2%,-28.7%,-2.8%,.
Oc1ccc(-c2nc3ccc4ccccc4c3c3c2CCC3)cc1O,50.1µM*,?,?,?,-7.3%
O=C(c1ccccc1)N1CCN(CC(O)Cn2ccc3ccccc32)CC1 (centres undefined),56.2µM*,?,11.2µM*,?,.
CN(C)S(=O)(=O)c1ccc(SCC(=O)Nc2cccc(S(=O)(=O)N3CCCC3)c2)nc1,.,32.1%,.,-16.6%,.
c1coc(-c2nnc(NC3=NCCC3)o2)c1,-0.6%,28.3%,6.3%[12.7 µM],-13.9%,0.3%[11.4 µM]
COc1cccc(C(=O)Nc2cccc(C(=O)OCc3cc(=O)n4nc(C5CC5)sc4n3)c2)c1,-9.9%,25.8%,-0.8%[59 µM],-16.9%,.
CCOC(=O)c1ccc(NC(=O)CCc2nc3cccnc3n2Cc2cccs2)cc1,-15.2%,5.4%,2.0%[59 µM],-24.5%,.
CC(C)COP(=O)(c1ccc(N(C)C)cc1)C(O)c1ccccn1 (centres undefined),.,27.0%,3.55µM*,1.26µM*,-2.0%
